# Experimental data reported in ChEMBL document CHEMBL3988442, “University of Dundee, Small-Polar-MMV Screening Library” (2021).
# For some assays here: Potency and affinity values are given separately.
# Key:
# Parameters in all cases: scale not given: direction of the effect not stated beside the values
# [1] = target: Protein translocase subunit SecA (Escherichia coli (strain K12)) (UniProt P10408); experiment: Assay to Identify E. coli SecA ATPase Inhibitors; type: functional; details: 30 µM
# Sequence of Protein translocase subunit SecA (Escherichia coli (strain K12)) (P10408 whole entry): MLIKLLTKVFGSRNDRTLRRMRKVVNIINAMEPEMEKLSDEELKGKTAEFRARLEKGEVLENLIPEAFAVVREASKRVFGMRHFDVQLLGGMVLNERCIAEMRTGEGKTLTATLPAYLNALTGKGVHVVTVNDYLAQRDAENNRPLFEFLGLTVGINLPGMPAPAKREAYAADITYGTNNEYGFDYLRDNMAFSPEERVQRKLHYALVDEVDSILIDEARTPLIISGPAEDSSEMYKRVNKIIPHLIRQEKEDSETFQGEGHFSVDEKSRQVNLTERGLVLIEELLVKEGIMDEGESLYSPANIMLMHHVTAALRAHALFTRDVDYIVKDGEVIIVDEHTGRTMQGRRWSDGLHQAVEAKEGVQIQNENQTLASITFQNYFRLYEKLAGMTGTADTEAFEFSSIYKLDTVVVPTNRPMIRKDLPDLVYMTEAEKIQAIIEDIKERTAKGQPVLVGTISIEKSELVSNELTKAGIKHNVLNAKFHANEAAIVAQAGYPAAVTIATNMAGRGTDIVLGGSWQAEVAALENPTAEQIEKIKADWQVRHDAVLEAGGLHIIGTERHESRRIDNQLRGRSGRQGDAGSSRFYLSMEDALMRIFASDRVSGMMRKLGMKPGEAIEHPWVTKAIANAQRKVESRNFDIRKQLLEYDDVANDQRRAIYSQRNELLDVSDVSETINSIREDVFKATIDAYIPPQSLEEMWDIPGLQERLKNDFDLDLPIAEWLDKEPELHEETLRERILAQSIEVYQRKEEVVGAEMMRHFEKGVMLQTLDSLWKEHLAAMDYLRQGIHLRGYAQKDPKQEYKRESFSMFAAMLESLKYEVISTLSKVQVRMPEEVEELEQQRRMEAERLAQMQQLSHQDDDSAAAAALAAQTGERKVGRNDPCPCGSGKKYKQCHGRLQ
# [2] = target: T1, Ubiquitin-activating enzyme e1, putative (Leishmania donovani (strain BPK282A1)) (UniProt E9BSI1); experiment: Leishmania donovani Ubiquitin Activating Enzyme (LdE1); type: functional; details: 30 µM
# T1 sequence (whole entry): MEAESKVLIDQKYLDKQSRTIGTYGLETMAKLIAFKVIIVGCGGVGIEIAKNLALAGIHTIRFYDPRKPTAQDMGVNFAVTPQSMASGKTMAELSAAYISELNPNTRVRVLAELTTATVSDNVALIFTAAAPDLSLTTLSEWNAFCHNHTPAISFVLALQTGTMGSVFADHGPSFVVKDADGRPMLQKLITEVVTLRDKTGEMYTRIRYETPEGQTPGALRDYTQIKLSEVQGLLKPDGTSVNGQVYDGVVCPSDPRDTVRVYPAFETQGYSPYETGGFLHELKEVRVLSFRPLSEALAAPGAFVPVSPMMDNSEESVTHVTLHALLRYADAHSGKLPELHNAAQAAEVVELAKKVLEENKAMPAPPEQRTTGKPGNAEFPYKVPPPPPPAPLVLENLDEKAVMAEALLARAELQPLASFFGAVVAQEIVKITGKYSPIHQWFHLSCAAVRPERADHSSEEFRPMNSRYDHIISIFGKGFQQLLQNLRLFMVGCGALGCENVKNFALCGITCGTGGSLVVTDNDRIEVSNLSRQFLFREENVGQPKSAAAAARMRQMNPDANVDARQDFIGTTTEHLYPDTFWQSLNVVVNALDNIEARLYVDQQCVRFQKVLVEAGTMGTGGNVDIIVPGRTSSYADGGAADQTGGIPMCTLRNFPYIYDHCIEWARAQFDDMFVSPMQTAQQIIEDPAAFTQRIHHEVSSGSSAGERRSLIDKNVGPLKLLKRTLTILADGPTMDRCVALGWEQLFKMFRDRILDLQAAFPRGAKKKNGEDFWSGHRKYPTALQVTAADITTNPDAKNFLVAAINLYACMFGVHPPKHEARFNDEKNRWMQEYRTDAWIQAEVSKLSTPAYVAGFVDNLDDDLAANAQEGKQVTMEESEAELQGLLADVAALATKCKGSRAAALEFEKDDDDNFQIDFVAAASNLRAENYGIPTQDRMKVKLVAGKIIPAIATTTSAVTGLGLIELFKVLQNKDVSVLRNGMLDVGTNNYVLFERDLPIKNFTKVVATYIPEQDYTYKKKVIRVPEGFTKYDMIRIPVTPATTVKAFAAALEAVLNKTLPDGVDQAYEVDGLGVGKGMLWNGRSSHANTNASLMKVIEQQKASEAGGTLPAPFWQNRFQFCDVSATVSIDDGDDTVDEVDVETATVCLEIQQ
# [3] = target: AMP-activated protein kinase, AMPK (Homo sapiens) (UniProt P54646+O43741+P54619+Q9UGJ0+Q9Y478+Q13131+Q9UGI9); experiment: AMP-dependent Kinase enzyme assay. An in vitro enzyme assay that detects ADP turnover that is directly proportional to AMPK activity. This uses naive AMPK that is activated during the assay with MK-8722; type: functional; details: 30 µM
# [4] = target: Sialic acid-binding Ig-like lectin 9 (Homo sapiens) (UniProt Q9Y336); experiment: Hs-Siglec9 ALPHAscreen SOP 20170721; details: 10 µM
# Sequence of Sialic acid-binding Ig-like lectin 9 (Homo sapiens) (Q9Y336 whole entry): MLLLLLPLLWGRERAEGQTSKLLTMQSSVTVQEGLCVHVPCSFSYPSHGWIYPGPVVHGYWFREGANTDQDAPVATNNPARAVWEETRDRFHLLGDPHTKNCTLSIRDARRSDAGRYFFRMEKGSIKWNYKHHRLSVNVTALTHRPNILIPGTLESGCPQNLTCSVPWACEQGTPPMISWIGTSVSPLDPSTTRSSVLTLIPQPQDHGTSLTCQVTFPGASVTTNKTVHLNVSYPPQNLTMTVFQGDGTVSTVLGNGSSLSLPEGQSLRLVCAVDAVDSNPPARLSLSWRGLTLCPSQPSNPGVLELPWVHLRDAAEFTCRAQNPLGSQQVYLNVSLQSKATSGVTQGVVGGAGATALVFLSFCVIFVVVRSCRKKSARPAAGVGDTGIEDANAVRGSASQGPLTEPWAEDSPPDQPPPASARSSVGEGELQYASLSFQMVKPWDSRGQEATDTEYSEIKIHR
# Trypanosoma cruzi = experiment: Trypanosoma cruzi phosphomannomutase and mannose-1-phosphate guanylyltransferase assay; type: functional; details: 10 µM
# [5] = target: T2, Arginase-2, mitochondrial (Homo sapiens) (UniProt P78540); experiment: in vitro enzyme assay to detect the production of urea directly proportional to the activity of Arginase II; type: functional; details: 33.3 µM; note: in the data most compounds retested in dose-response had high values
# T2 sequence (whole entry): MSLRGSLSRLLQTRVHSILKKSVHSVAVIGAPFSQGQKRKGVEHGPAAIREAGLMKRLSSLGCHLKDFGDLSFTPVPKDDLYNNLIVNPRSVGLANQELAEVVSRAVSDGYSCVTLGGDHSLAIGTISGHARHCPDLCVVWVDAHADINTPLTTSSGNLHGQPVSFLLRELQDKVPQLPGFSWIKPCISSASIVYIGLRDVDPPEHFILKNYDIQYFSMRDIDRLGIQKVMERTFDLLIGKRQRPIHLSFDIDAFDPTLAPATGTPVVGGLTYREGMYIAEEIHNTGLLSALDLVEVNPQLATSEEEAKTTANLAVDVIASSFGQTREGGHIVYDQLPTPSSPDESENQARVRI
# [6] = target: T3, Proteasome subunit beta (Trypanosoma cruzi) (UniProt O96673); experiment: Trypanosoma cruzi proteasome chymotrypsin-like activity (TcProtChymo) assay.; note: in the data most compounds retested in dose-response had high values; type: functional; details: 9.37 µM
# T3 sequence (whole entry): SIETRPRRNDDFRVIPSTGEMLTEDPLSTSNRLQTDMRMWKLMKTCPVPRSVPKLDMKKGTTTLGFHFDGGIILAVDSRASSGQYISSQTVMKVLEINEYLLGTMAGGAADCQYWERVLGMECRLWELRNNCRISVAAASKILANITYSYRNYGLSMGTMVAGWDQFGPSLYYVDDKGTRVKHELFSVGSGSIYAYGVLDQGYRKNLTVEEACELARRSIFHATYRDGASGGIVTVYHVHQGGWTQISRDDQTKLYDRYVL
# Homo sapiens = species on record: Homo sapiens; experiment: To identify inhibition of the IFN signalling (Jak-Stat) pathway via expression of an eGFP reporter gene under the control of an IFN-stimulated response element (ISRE) containing MxA promoter.; type: functional; details: 30 µM
# [7] = target: T4, Tyrosyl-tRNA synthetase, putative (Trypanosoma cruzi (strain CL Brener)) (UniProt Q4DSP6); experiment: Trypanosoma cruzi tyrosyl tRNA synthetase (TcYRS) _High Tyrosine SOP; type: functional; details: 30 µM; note: in the data most compounds retested in dose-response had high values
# T4 sequence (whole entry): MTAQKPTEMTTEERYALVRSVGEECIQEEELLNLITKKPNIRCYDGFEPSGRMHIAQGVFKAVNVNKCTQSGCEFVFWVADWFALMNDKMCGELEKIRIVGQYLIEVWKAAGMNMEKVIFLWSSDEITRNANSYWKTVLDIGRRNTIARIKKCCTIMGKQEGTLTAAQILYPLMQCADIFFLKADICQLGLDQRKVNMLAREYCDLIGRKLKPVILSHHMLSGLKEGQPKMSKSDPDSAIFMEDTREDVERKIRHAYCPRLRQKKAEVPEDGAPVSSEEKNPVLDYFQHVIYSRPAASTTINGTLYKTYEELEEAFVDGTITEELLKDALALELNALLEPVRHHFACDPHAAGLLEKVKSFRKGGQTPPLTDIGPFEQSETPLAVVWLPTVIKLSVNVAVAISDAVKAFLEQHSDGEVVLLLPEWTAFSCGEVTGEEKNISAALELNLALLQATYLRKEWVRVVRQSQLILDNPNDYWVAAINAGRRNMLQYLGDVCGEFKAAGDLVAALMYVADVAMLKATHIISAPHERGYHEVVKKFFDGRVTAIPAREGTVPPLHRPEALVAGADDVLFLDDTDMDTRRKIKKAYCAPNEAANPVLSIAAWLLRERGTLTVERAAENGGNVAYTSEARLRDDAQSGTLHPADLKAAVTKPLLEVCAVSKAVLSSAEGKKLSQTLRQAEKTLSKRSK
# [8] = target: T4, Tyrosyl-tRNA synthetase, putative (Trypanosoma cruzi (strain CL Brener)); experiment: Trypanosoma cruzi tyrosyl tRNA synthetase (TcYRS) SOP; type: functional; details: 30 µM
# [9] = target: Chromo domain-containing protein 1 (Saccharomyces cerevisiae (strain ATCC 204508 / S288c) (Baker's yeast)) (UniProt P32657); experiment: ScCHD-1 Enzyme Inhibition Assay; type: functional; details: 30 µM; note: in the data most compounds retested in dose-response had high values
# Sequence of Chromo domain-containing protein 1 (Saccharomyces cerevisiae (strain ATCC 204508 / S288c) (Baker's yeast)) (P32657 whole entry, the tested form may be a part): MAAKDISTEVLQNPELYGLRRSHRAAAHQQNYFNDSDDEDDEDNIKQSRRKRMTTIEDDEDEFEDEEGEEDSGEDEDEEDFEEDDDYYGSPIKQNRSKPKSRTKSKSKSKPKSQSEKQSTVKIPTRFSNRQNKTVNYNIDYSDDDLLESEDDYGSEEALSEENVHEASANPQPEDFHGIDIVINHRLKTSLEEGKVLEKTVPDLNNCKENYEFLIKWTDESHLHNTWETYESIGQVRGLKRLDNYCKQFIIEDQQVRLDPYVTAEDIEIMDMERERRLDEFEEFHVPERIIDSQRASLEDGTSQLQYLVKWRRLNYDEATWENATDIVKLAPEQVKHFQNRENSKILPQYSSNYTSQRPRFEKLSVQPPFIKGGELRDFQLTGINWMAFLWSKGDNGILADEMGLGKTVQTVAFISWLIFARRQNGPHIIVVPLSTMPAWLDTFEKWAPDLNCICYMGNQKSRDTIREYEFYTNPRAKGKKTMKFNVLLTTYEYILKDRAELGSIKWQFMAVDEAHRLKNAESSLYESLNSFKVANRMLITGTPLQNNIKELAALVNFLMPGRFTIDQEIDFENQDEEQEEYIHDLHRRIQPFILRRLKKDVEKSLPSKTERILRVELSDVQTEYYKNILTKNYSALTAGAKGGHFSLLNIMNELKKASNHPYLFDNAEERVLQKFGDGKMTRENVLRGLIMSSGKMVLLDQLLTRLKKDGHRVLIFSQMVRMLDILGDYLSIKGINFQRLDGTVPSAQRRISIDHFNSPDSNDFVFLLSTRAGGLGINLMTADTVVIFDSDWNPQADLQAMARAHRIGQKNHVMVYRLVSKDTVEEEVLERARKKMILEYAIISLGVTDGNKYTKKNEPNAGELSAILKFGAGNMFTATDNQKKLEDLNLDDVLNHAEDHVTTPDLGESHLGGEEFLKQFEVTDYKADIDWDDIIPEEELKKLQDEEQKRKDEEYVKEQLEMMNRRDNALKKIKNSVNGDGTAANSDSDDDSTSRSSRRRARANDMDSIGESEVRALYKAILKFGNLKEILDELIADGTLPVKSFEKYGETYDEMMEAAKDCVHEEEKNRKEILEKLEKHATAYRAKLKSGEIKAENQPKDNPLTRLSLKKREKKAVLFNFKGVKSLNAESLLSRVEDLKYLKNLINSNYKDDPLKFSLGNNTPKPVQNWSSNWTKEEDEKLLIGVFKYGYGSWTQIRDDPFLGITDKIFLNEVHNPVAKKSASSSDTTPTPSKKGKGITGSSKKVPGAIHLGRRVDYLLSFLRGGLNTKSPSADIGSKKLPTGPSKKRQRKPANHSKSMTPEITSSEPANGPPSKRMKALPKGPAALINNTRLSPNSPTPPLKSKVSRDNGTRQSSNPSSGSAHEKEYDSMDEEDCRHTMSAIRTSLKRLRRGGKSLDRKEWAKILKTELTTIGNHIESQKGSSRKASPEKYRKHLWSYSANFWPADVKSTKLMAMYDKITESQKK
Compound,Percent Effect [1],Percent Effect [2],Percent Effect [3],Percent Effect [4],Percent Effect (Trypanosoma cruzi),Percent Effect [5],Percent Effect [6],Percent Effect (Homo sapiens),Percent Effect [7],Percent Effect [8],Percent Effect [9]
O=C(c1ccc(-n2ccnc2)nc1)N1CCCC(n2cccn2)C1 (configuration not stated),-0.548%,7.89%,-2.37%,3.05%,-2.63%,7.28%,-0.501%,15.7%,5.39%,9.76%,0.587%
Cn1ncc2c(N3CCN(C(N)=O)CC3)nc(C3CCCC3)nc21,-1.31%,1.39%,27.7%,-4.81%,-7.29%,0.883%,18.4%,25.9%,1.05%,-7.69%,-4.35%
CCn1cc(CN2CCCN(C(=O)C3=NN(C)C(=O)CC3)CC2)cn1,0.989%,18.2%,0.0374%,-13.6%,-0.686%,6.11%,13.7%,29.5%,5.71%,0%,-17.5%
COc1cc2nc(C)n(CC(=O)O)c(=O)c2cc1OC,-4.09%,6.67%,6.76%,2.01%,-0.982%,1.23%,13.1%,19.2%,8.47%,12.8%,-7.94%
CC(=O)Nc1nc(CN2CCCC2Cn2cncn2)cs1 (configuration not stated),-7.57%,13%,-6.56%,16.5%,10.3%,2.85%,9.29%,18.8%,9.71%,26.8%,-12.8%
O=C1COC2(CCN(Cc3ccc(F)cc3)CC2)CN1,-4.15%,2.7%,2.05%,-2.96%,6.25%,-0.417%,10.2%,-6.9%,5.94%,15.8%,-6.08%
CCS(=O)(=O)N1CC[C@H](OC)[C@@H]1Cc1ccncc1,-2.5%,13.5%,-1.61%,-11.3%,-4.59%,-9.87%,15.3%,7.61%,0%,7.69%,-5.24%
Cc1cnn(CCNCc2ccc(F)cc2Cl)c1,-3.52%,8.11%,-1.08%,10.9%,-1.02%,0.554%,10.9%,-9.92%,1.98%,13.4%,1.6%
CC(C(=O)NCCCN1CCCCCC1=O)n1cncn1 (configuration not stated),-2.32%,21.1%,-0.014%,-11.5%,-1.4%,-5.04%,8.04%,2.75%,5.42%,13.6%,-7.45%
O=C1CCC2(CCN(Cc3nccs3)CC2)N1Cc1ccccc1,-0.659%,5.33%,5.45%,1.02%,-5.91%,3.03%,10.8%,5.84%,5.32%,11.5%,-0.585%
Cc1sc(NC(=O)CN(C)S(C)(=O)=O)c(C#N)c1C,-2.06%,7.79%,7.85%,-2.17%,-6.8%,-29%,13.4%,2.12%,5.29%,8.97%,-6.9%
CCn1cc(CN2C[C@@H]3CCCN3C[C@@H]2CCSC)c(C)n1,-1.75%,5.33%,8.44%,4.09%,-4.53%,2.1%,8.37%,3.9%,3.19%,6.41%,0.13%
O=C(CCc1ccccn1)N1CCN(C(=O)CC2CCCCC2)CC1,-6.55%,15.6%,-6.12%,-12.3%,4.41%,-5.68%,10.9%,4.51%,5.71%,18.8%,-18.5%
COc1ccc2c(O)c(NC(=O)NCC3CC3)cnc2c1,1.05%,14.9%,9.57%,-7.59%,-1.38%,-4.87%,14.7%,7.86%,2.15%,9.09%,-11.6%
Cc1ccc(F)c(-n2nnc(C(=O)O)c2-c2ccncc2)c1,-0.715%,13.2%,2.72%,-1.83%,-3.8%,-2.37%,22.7%,-8.42%,3.19%,10.4%,-1.85%
Cn1cnc2c1C(COCC1CC1)CN(Cc1ccsc1)C2 (configuration not stated),-1.29%,13%,3.5%,-4.76%,-1.68%,7.1%,20.2%,6.71%,6.35%,11.5%,-6.29%
CCC(=O)N1CCCC(c2cc(Nc3ncccn3)nc(C)n2)C1 (configuration not stated),-3.27%,1.35%,13.2%,-0.199%,-1.58%,-5.8%,10.6%,-1.71%,6.45%,11.7%,-6.06%
Cc1ccc(-c2nc(CN3CCN(S(=O)(=O)N(C)C)CC3)cs2)o1,1.85%,3.8%,3.49%,-3.53%,-3.79%,1.94%,20.9%,43.8%,8.33%,12.7%,-19.4%
Cc1cnn(C2CN(Cc3nc(-c4ccco4)no3)C2)c1,-7.03%,13%,26.4%,11.1%,0.374%,-0.356%,5.41%,10.2%,10.7%,19.5%,-2.84%
CCc1cccc(N2CCC(NC(=O)c3ccc(=O)[nH]n3)CC2)c1,-0.605%,3.8%,2.33%,1.07%,-4.82%,4.52%,15.8%,21%,5.21%,15.2%,-11.3%
Cc1cccc(NC(=O)NCCCn2nc3ccccn3c2=O)c1C,-5.55%,2.7%,-32%,-5.5%,0.0943%,0%,-1.26%,6.71%,8.37%,6.17%,-9.2%
c1cc(C2CCCN2Cc2nnnn2C2CC2)cs1 (configuration not stated),-2.2%,4.17%,-9.7%,-8.8%,-4.18%,0%,21.2%,0.525%,6.32%,10.3%,2.21%
